The values below come from PubChem BioAssay.

Structures are written as SMILES.

Test [1] relates to Human papillomavirus type 1a protein E7 (residues 44-93). In words: HPV1a E7 fragment binders on microarrays, primary screen, biochemical, small-molecule microarray, residues 44-93, 635 nm fluorescence (AID 1108).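 Note: E7 fragment applied at 1 µg/mL in TBST for 1 h at 4 C; score combines spot fluorescence with its signal to noise ratio.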 The following applies: small-molecule microarray binding, fluorescence 635 nm; higher = more signal.
Test [2] in a line: modulators of HCV replicon luciferase signal, primary screen, HCV replication inhibitor project, Huh7 cells, luciferase reporter (AID 1109).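 Note: huh7 hepatoma cells harbouring a luciferase neomycin HCV replicon reporter; luciferase luminescence as measure of HCV replicon replication; test concentration not given here.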 The following applies: 48 h, higher = more signal.
For test [3], the target named is Left-right determination factor 2 (Homo sapiens) (UniProt O00292). In words: LEFTY2 binders on small-molecule microarrays, primary screen, biochemical, small-molecule microarray, 635 nm fluorescence scan (AID 1110). The following applies: LEFTY2 binding, higher = more signal.
Test [4] addresses Calmodulin-1 (Homo sapiens) (UniProt P0DP23). Put plainly: CALM1 binders on microarrays, EGTA buffer, profiling panel, biochemical, small-molecule microarray, Cy5-labelled CALM1 (AID 1111).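 Note: labelled calmodulin applied in Tris saline Tween buffer holding calcium plus EGTA and DTT.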 The settings on record: Cy5-CALM1 binding fluorescence, higher = more signal.
Test [5] has the same target. In words: calcium-bound CALM1 binders on microarrays, profiling panel, artefact control for SMM control-protein annotation, biochemical, small-molecule microarray, Cy5-labelled CALM1, plus calcium (AID 1112).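 Note: score merges spot fluorescence with signal to noise from triplicate slides.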 The settings on record: Cy5-CALM1 binding fluorescence, higher = more signal.
Test [6] is described as follows: small-molecule microarray binders of probe aWnt5a, primary screen, biochemical, biotinylated probe, 635/667 nm fluorescence (AID 1113).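 Note: score merges 667 nm fluorescence intensity with signal-to-noise per printed feature.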 The settings on record: higher = more signal.
A short description of test [7]: small-molecule microarray binders of probe aShh, primary screen, biochemical, biotinylated probe, 635/667 nm fluorescence (AID 1114).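 Note: probe is biotin-labelled aShh protein from a stem cell growth factor screen; measures binding of labelled protein to compounds printed on the slide; score merges feature fluorescence at 667 nm with signal-to-noise.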 The following applies: higher = more signal.
A short description of test [8]: small-molecule microarray binders of probe aNog, primary screen, biochemical, biotinylated probe, 635/667 nm fluorescence (AID 1115).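 Note: probe is biotinylated aNog protein used at 0.15 µg/mL for 1 h at 4 C; z-score combines 667 nm fluorescence of each spot with its signal to noise.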 The settings on record: higher = more signal.
For test [9], the target named is Torsin-1A-interacting protein 1 (Homo sapiens) (UniProt Q5JTV8). In words: LAP1 binders from COS7 cell lysate, primary screen, small-molecule microarray, 635/667 nm fluorescence (AID 1116). The following applies: COS7-hLAP1 lysate binding, 635 nm fluorescence, higher = more signal.
Test [10] concerns the target Alpha-bungarotoxin (Bungarus multicinctus) (UniProt P60615). Put plainly: alpha-bungarotoxin binders on microarray, profiling panel, artefact control for SMM control protein annotation, biochemical, small-molecule microarray, Alexa647 label, 635/667 nm fluorescence (AID 1117). The settings on record: alpha-BTX-A647 binding fluorescence, higher = more signal.

Sequence of Alpha-bungarotoxin (Bungarus multicinctus) (P60615 whole entry, looked up): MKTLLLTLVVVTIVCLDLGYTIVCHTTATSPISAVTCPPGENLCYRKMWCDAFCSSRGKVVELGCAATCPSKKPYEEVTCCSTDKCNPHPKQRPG
Sequence of Left-right determination factor 2 (Homo sapiens) (O00292 whole entry, looked up): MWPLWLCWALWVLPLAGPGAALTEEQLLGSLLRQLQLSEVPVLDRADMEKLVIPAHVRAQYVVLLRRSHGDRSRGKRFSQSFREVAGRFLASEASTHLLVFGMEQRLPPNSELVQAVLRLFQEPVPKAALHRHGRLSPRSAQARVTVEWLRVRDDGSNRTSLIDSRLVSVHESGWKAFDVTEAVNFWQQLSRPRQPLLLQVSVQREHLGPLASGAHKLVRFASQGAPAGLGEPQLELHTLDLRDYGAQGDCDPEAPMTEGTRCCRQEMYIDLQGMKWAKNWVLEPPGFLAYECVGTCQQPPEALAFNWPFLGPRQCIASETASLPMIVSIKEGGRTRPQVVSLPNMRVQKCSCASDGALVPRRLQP
Sequence of Torsin-1A-interacting protein 1 (Homo sapiens) (Q5JTV8 whole entry, looked up): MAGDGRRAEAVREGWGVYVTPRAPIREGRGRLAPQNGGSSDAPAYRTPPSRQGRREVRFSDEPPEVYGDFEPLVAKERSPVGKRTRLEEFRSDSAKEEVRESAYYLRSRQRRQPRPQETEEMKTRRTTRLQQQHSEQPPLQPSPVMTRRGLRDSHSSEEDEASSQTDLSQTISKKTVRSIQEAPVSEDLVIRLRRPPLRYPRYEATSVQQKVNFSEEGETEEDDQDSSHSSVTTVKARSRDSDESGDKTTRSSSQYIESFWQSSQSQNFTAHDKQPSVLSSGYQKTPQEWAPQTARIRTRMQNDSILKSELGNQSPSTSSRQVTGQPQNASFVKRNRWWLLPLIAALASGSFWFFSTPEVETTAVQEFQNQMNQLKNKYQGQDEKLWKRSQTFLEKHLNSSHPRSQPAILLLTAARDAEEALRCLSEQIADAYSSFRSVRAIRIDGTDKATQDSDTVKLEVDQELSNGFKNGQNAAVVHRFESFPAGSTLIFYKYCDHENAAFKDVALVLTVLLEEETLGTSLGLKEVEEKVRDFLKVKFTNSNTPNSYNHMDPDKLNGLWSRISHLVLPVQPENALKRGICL

For `Cc1ccc(S[C@]2(C(=O)O)CC(=O)N(C3CCCCC3)[C@@H]2c2ccc(CO)cc2I)cc1`, the composite z-score is 1.35 in test [1]; -0.326 in test [3]; 1.79 in test [4]; 0.63 in test [5]; -0.113 in test [6]; 0.351 in test [7]. The values for the composite z-score in [8], in [9] and in test [10] were 1.06, 1.4 and 0.763, respectively. Also, the z-score in test [2] is -0.298.
As to `C[C@@H]1NC(=O)[C@@H](Cc2ccccc2)NC(=O)[C@@]23C(=O)N[C@@H](Cc4ccccc4)C2[C@H](C)[C@@]2(C)O[C@H]2C3/C=C/C/C=C\CNC1=O` (stereo not given in full), the composite z-score in [1] is 0.739; in [3], -0.22; in test [4], -0.744; in test [5], -1.16; in test [6], -0.222; in test [7], -0.0471. The results for the composite z-score in [8], in [9] and in [10] were -0.281, -0.0991 and -0.537, respectively. The compound also had a z-score in test [2] of -0.857.
In the case of `COc1ccc([Si](C)(C)[C@@H]2[C@@H](CC(=O)N3CCC[C@H]3CO)O[C@]3(C(=O)N(Cc4cccc(N5C(=O)COc6ccccc65)c4)c4ccccc43)[C@H]2C)cc1`, the composite z-score was found to be 1.35 in test [1]; 0.486 in [3]; 1.49 in test [4]; 0.343 in test [5]; 0.0215 in [6]; 0.131 in test [7]. Further, the composite z-score in test [8] was -0.368; in test [9], 1.41; in [10], 0.678. In test [2], this compound gave a z-score of -4.2.
In the case of `CO[C@H]1O[C@H](CO)[C@@H](OC(=O)Nc2ccccc2)[C@H](OC(=O)c2cc3ccccc3[nH]2)[C@H]1OC(=O)c1cc2ccccc2[nH]1`, the composite z-score is 0.0679 in [1]; 0.165 in [3]; 0.204 in test [4]; 0.47 in [5]; 0.0642 in test [6]; 0.14 in [7]. In addition, the composite z-score in [8] is -0.367; in [9], 0.621; in [10], 0.326. In test [2], this compound displayed a z-score of -2.05.
Consider `COc1ccc([Si](C)(C)[C@@H]2[C@@H](CC(=O)N3Cc4ccccc4C[C@H]3CO)O[C@]3(C(=O)N(Cc4ccc(N5C(=O)c6cccc7cccc5c67)cc4)c4ccccc43)[C@H]2C)cc1`, for which the composite z-score is 1.35 in test [1]; 0.987 in test [3]; 0.318 in [4]; -0.512 in test [5]; -0.0585 in test [6]; 0.0952 in [7]. Moreover, the values for the composite z-score in [8], in test [9] and in test [10] were 0.251, 1.04 and 0.964, respectively. This compound showed a z-score in test [2] of -3.96.
On to `CC(=O)NCCCC[C@@H]1NC(=O)[C@@H]2C[C@H](C(=O)NCCCCCN)[C@H](c3cccc(OCCO)c3)N2C1=O`, for which the composite z-score was determined as 0.794 in test [1]; 0.736 in test [3]; 1.09 in test [4]; 0.634 in test [5]; 0.0546 in test [6]; 0.663 in [7]. For the same compound, the composite z-score amounted to 0.489 in test [8], 1.03 in test [9] and 1.16 in [10]. The compound also displayed a z-score in test [2] of -0.0844.
For the compound `COC(=O)[C@@]1(Cc2ccc(F)cc2)[C@H]2c3cc(C(=O)N4CCCC4)n(Cc4ccc(C)c(F)c4F)c3C[C@H]2CN1C(=O)c1ccccc1`, the composite z-score in [1] is -0.751; in [3], -0.419; in test [4], 0.344; in test [5], 0.612; in test [6], -0.119; in test [7], -0.0813. Moreover, the results for the composite z-score in test [8], in [9] and in test [10] were 0.935, 0.65 and -0.106, respectively. For the same compound, in [2], the z-score was -0.914.
As for `O=C(c1ccccc1)N1C(=O)[C@]2(Cc3ccccc31)N=C(c1ccc(OCCCO)cc1)O[C@@H]2c1ccccc1`, the composite z-score in [1] is 1.44; in test [3] it was 0.148; in test [4], 1.43; in [5] it was -0.165; in test [6] it was -0.0758; in test [7], 0.108. The composite z-score in test [8] is -0.535; in test [9] it was 0.688; in [10], 1.46. In [2], the z-score was -2.94.
For the compound `NC(=O)[C@H]1[C@@H]2C(=O)O[C@@H](c3ccccc3)[C@@H](c3ccccc3)N2[C@@H](c2ccc(OCCO)cc2)[C@]12C(=O)Nc1ccc(C#CCCO)cc12`, the composite z-score in test [1] was 0.333; in test [3], -0.128; in test [4] it was 0.947; in test [5], 0.382; in test [6] it was 0.055; in test [7], -0.253. Further, the composite z-score in [8] was -0.387; in test [9], 0.757; in test [10] it was 1.59. Further, in test [2], the z-score is -1.39.
As for `COCCOC(=O)N1C(=O)[C@@]2(c3cc(C#CC4=CCCCC4)ccc31)[C@H](c1ccccc1OCCO)N1[C@H](c3ccccc3)[C@H](c3ccccc3)OC(=O)[C@H]1[C@@H]2C(=O)N1CCN(c2ncccn2)CC1`, the composite z-score in test [1] is 1.28; in [3] it was 0.718; in test [4] it was 0.501; in test [5] it was 0.466; in [6] it was -0.206; in [7] it was 0.0048. In addition, the composite z-score in [8] is -0.404; in test [9], 0.0174; in test [10], 0.511. The compound further yielded a z-score in test [2] of -2.1.
As to `COc1ccc(CCNC(=O)[C@@]2(c3ccc([N+](=O)[O-])cc3)CC(=O)N(C3CCCCC3)[C@@H]2c2ccc(CO)cc2)cc1`, the composite z-score was 0.91 in test [1]; -0.197 in test [3]; 0.36 in [4]; 0.323 in [5]; -0.0341 in test [6]; -0.0886 in test [7]. The composite z-score in [8] was -0.203; in test [9], 0.774; in test [10], 0.823. For the same compound, the z-score in test [2] is -0.88.
As for `CCC#CCN(Cc1ccccc1Br)[C@H](/C=C/C1CC1)[C@@H](O)Cc1ccccc1`, the composite z-score is -1.04 in test [1]; -0.398 in test [3]; -0.414 in [4]; -0.659 in [5]; -0.197 in test [6]; -0.214 in test [7]. The composite z-score was -0.209 in test [8], -0.675 in test [9] and -0.229 in test [10]. The z-score in [2] is -2.19.
For the compound `[N-]=[N+]=Nc1ccccc1C[C@]1(C(=O)NCC(O)CO)COC(c2ccc(OCCCO)cc2)=N1` (stereo not given in full), the composite z-score is 0.776 in [1]; -0.314 in [3]; 1.32 in test [4]; 0.37 in test [5]; -0.132 in [6]; 0.275 in test [7]. In addition, the results for the composite z-score in [8], in test [9] and in test [10] were -0.236, 2.01 and -0.633, respectively. The compound also registered a z-score in [2] of -0.677.
For the compound `Cc1ccc(C(C)CC(O)C2C=CC3C(=O)N(c4ccccc4)C(=O)C3N2Nc2ccccc2)o1` (stereo not given), the composite z-score in test [1] stood at 1.44; in test [3] it was 0.285; in test [4] it was 1.3; in [5], 0.125; in test [6], 0.0802; in test [7], 0.308. For the same compound, the composite z-score in test [8] was 1.5; in test [9], 0.789; in test [10] it was 1.3. In test [2], this compound yielded a z-score of -0.741.
For `COCCOC(=O)N1C(=O)[C@@]2(c3cc(C#CC4=CCCCC4)ccc31)[C@H](C(=O)Nc1nc3ccccc3s1)[C@H]1C(=O)O[C@H](c3ccccc3)[C@H](c3ccccc3)N1[C@@H]2c1ccc(O)cc1`, the composite z-score in test [1] was 1.39; in test [3], 0.647; in [4], 1.07; in test [5], 0.641; in test [6], -0.15; in test [7], -0.51. In addition, the composite z-score was -0.483 in test [8], 0.666 in test [9] and 0.42 in test [10]. In addition, in [2], the z-score was -1.1.
As for `COCCOC(=O)N1C(=O)[C@@]2(c3cc(C#CC4=CCCCC4)ccc31)[C@H](c1ccccc1OCCO)N1[C@H](c3ccccc3)[C@H](c3ccccc3)OC(=O)[C@H]1[C@@H]2C(=O)NC[C@H](O)c1ccccc1`, the composite z-score in test [1] worked out at 1.4; in test [3], 0.869; in [4] it was 1.04; in [5] it was 0.213; in [6] it was 0.0839; in test [7] it was 0.0081. Also, the composite z-score in test [8] is -0.939; in test [9], 0.978; in test [10], 1.64. In addition, the z-score in test [2] is -3.19.
On to `COc1ccc([C@H]2OC[C@@H]3C[C@H](Cc4ccccc4)C(=O)N32)cc1`, for which the composite z-score in [1] was 0.156; in test [3] it was 0.367; in test [4] it was 0.106; in test [5] it was -0.668; in [6], 0.188; in test [7], 0.111. Besides, the results for the composite z-score in test [8], in test [9] and in test [10] were -0.113, 0.373 and 1.59, respectively. This compound also returned a z-score in test [2] of -2.66.
